# Measured values taken from PubChem BioAssay.
# Records with an inconclusive call do not appear. The source made the active and inactive calls.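 Rule for the calls, unless noted: active = viability loss from added drug above about 55%, and viability with drug at most 40%, in both replicates (limit read from the data, passing the limit was not always enough); inconclusive = both conditions met in only one replicate; inactive = neither replicate meets both conditions.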
# What was measured:
# [1] = Her2 expression decrease, cell viability multiplex – SKBR3 breast tumor cells, AlphaScreen, ATP viability, primary screen (AID 461;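 active = Her2 level under about 52% in both replicate screens, with viability over 70% of control, limit read from the data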;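 for Her2 level: lower value means less Her2 protein in the cells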;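 for viability: percent of carrier control wells set as 100% viability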); conditions: SKBR3 Her2 protein level, 18-24 h, measured here: SKBR3 viability, ATP luminescence, at 10 µM
# [2] = biological target: Receptor tyrosine-protein kinase erbB-2 (Homo sapiens) (UniProt P04626); experiment: as above; conditions: 18-24 h, at 10 µM, stronger effect = lower value
# [3] = reduced viability of SK-BR-3 breast cancer cells – cell-based, 24 h, human, pilot screen (AID 572;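 active = viability at or below 10% of carrier control in both of two separate runs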;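 note: compound exposure lasted between 18 and 24 h rather than exactly 24 h; 100% = carrier-treated control wells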); conditions: SK-BR-3 viability, CellTiter-Glo luminescence, at 10 µM, stronger effect = lower value
# [4] = HUVEC growth inhibition – cell-based, human, primary screen (AID 575;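 active = viability at or below 30% in both replicate assays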;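 note: 100% = median of untreated cell wells with 0.1% DMSO on each plate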); conditions: HUVEC proliferation, CellTiter-Glo luminescence, 72 h; at 10 µM; stronger effect = lower value
# [5] = H69AR cell proliferation blockers – human, duplicate replicates, primary screen (AID 580;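 active = viability at or under a set limit in both replicates, limit being median viability minus 3 SD, cut at about 48% in these data, passing the limit was not always enough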;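 note: 100% = mean luminescence of untreated wells and 0% = no signal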); conditions: H69AR lung tumor cells viability, ATP luminescence, 72 h; at 10 µM; stronger effect = lower value
# [6] = MRP1 drug-resistance reversers in H69AR cells – cell-based, doxorubicin co-treatment, pilot screen (AID 601); conditions: CellTiter-Glo, 72 h, at 10 µM; for differential viability (reversal): stronger effect = higher value
# [7] = yeast transport mutant growth inhibition pilot in 384-well plates, post-Golgi transport modulator project (AID 636; in the data active = inhibition above about 31%); conditions: absorbance 615 nm, about 18 h, stronger effect = higher value
# [8] = growth suppression of yeast trafficking mutant, preliminary HTS, modulators of trafficking downstream of Golgi apparatus project, 1536-format plate, OD 615 nm (AID 637; in the data active = inhibition above about 30%); conditions: yeast transport mutant growth, absorbance 615 nm, 18 h; stronger effect = higher value
# [9] = S. cerevisiae growth inhibition in permissive medium (OD615), pilot counter-assay for S. cerevisiae lifespan shortening project, permissive growth control (AID 705;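 active = growth inhibition above 25% in both replicates, a cutoff set 3 SD above the mean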); conditions: OD615, 24 h, at 10 µM, stronger effect = higher value
# [10] = S. cerevisiae growth inhibition in restrictive medium, OD615, pilot screen, restrictive growth control, yeast lifespan reduction project (AID 706;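 active = growth inhibition above a set limit, 3 SD over mean compound inhibition, in both replicates, cut at about 43% in these data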;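 note: modified DeaD lifespan yeast strain shifted to restrictive glucose medium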); conditions: OD615, 48 h, at 10 µM, stronger effect = higher value
# [11] = doxorubicin toxicity protection in MRP-1 cells – H69AR cells, CellTiter-Glo, duplicate, MRP-1 activator project, pilot screen (AID 807;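 active = viability increase at or above a cutoff of the median across tested compounds plus 3 SD, cut at about 8.5% in these data, passing the limit was not always enough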;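 note: compound pretreatment 18-22 h then 72 h combined with doxorubicin; 0% = doxorubicin alone and 100% = vehicle without doxorubicin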); conditions: H69AR viability with doxorubicin, CellTiter-Glo luminescence; at 10 µM; stronger effect = higher value
# [12] = viability of HCT116 without oncogenic beta-catenin – human colon tumor cells, pilot screen (AID 823;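 active = cell viability at or below a set limit in both duplicate runs, the limit being the all-compound median minus 4 SD, cut at about 23% in these data, passing the limit was not always enough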;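 note: 0% = wells killed by 20 µM Hyamine and 100% = untreated DMSO cell wells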); conditions: HCT116 beta-catenin knockout viability, CellTiter-Glo, 60 h; at 10 µM; stronger effect = lower value
# [13] = viability of PTEN-null HCT116 cells – cell-based, HCT116 clonal line, CellTiter-Glo, pilot screen (AID 824;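 active = viability at or below 27.92% in each of two runs, the all-compound median minus 4 SD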;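 note: 0% = 20 µM Hyamine control and 100% = vehicle cell control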); conditions: HCT116 PTEN-deleted viability, 60 h, at 10 µM, stronger effect = lower value
# [14] = RAM signaling pathway blockade in yeast – S. cerevisiae, Pdr1DBD-CYC8 efflux-inhibited sensitized strain, primary screen (AID 1298;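 active = RAM network inhibition above 8.4% in each of two replicates, 3 SD over the compound average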;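 note: 0% = DMSO untreated cells without growth and 100% = 10 µM 1-NA-PP1 full growth; higher means more yeast growth rescued from 5-FOA killing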); conditions: S. cerevisiae cbk1-as DSE1-URA3 strain, 5-FOA growth OD615, 2 d; at 50 µM; stronger effect = higher value
# [15] = RAM pathway blockade in budding yeast – dse1pr::URA3 reporter, 5-FOA selection, pilot screen (AID 869;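 active = inhibition over a set limit, the all-compound mean plus 3 SD, in both replicate runs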;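 note: 0% = DMSO wells with no growth and 100% = 10 µM 1-NA-PP1 with full growth; RAM network block rescues cells from 5-FOA so hits raise OD615 growth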); conditions: S. cerevisiae dse1pr::URA3 5-FOA growth, OD615, 2 d; at 10 µM; stronger effect = higher value; strain carries analog-sensitive mutant Cbk1 kinase
# [16] = H69AR cells + 2 uM doxorubicin, measured here: viability with 2 uM doxorubicin, stronger effect = lower value
# [17] = H69AR cells, compound alone cytotoxicity
# Chain of Receptor tyrosine-protein kinase erbB-2 (Homo sapiens) (P04626 whole entry, looked up): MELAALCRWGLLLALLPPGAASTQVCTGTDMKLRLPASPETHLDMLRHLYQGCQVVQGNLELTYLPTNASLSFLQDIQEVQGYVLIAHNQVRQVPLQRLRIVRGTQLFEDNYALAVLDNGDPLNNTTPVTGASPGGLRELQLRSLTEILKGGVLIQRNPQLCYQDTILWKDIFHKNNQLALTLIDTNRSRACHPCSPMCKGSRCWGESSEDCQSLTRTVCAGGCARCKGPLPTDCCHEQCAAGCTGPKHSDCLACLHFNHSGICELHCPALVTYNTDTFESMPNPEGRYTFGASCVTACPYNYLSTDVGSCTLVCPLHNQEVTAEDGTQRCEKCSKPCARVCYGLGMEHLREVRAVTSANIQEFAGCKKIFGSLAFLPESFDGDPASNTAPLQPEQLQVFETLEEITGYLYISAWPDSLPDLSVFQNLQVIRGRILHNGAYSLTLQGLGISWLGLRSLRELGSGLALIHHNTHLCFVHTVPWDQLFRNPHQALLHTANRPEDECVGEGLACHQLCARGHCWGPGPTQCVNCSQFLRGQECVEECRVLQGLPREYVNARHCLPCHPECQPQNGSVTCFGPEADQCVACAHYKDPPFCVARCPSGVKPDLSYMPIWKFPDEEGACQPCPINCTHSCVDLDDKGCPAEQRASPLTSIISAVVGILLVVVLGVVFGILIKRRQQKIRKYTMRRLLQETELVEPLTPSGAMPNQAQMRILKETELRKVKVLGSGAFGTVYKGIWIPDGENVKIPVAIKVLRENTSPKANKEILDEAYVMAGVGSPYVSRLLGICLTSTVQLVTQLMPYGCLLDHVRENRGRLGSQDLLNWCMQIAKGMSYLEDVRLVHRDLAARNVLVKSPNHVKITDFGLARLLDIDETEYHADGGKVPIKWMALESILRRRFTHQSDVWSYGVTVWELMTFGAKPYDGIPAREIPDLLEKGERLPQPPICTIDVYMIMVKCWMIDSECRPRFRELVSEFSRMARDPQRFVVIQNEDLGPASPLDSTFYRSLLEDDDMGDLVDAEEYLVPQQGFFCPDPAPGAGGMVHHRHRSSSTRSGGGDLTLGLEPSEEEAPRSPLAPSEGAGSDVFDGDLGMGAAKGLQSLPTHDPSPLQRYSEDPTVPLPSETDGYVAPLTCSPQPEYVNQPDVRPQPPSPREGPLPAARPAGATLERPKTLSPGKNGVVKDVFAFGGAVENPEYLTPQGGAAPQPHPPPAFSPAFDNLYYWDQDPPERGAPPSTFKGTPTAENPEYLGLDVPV
Compound,viability [1] [%],Her2 level [2],viability [3],viability [4],viability [5],differential viability (reversal) ([6]; H69AR cells + 2 uM doxorubicin),"viability [6, 16] [%]","viability [6, 17] [%]",inhibition [7],inhibition [8],growth inhibition [9],growth inhibition [10],viability increase [11],viability [12],viability [13],RAM network inhibition [14],inhibition [15]
COc1ccc(C2c3c(oc4ccccc4c3=O)C(=O)N2c2ccc(C)cn2)cc1OC (stereo not drawn),83,126% (inactive),83% (inactive),98.6% (inactive),94.3% (inactive),23.3% (inactive),71,94.3,-0.9% (inactive),-7.5% (inactive),-7.72% (inactive),-0.265% (inactive),-2.66% (inactive),89% (inactive),82.2% (inactive),11.6% (inactive),
CCN(CC)CCNC(=O)c1ccc(CS(=O)(=O)c2ccc(Br)cc2)o1,92.5,110% (inactive),92.5% (inactive),100% (inactive),95.9% (inactive),5.79% (inactive),90.1,95.9,-0.26% (inactive),0.17% (inactive),-12.3% (inactive),-17.7% (inactive),-2.1% (inactive),97.1% (inactive),96.5% (inactive),0.74% (inactive),0.92% (inactive)
CCc1ccc(N(CC(=O)NC2CCCC2)S(=O)(=O)c2c(C)noc2C)cc1,102,110% (inactive),102% (inactive),101% (inactive),84% (inactive),3.79% (inactive),80.2,84,-4.4% (inactive),-0.83% (inactive),-3.32% (inactive),3.27% (inactive),-1.49% (inactive),92.3% (inactive),93.8% (inactive),2.82% (inactive),
CCCCN=CC1=C(O)C(C(=O)OC)C(C)(C)CC1=O (stereo not drawn),79,93.5% (inactive),79% (inactive),104% (inactive),91.4% (inactive),4.54% (inactive),86.9,91.4,1.03% (inactive),25.8% (inactive),-1.01% (inactive),-5.23% (inactive),-0.63% (inactive),93.8% (inactive),93.9% (inactive),1.5% (inactive),0.72% (inactive)
COc1ccc(NC(=O)CSc2nc3c(c(=O)n2-c2ccccc2OC)SCC3)cc1,102,110% (inactive),102% (inactive),87.4% (inactive),89.7% (inactive),-5.71% (inactive),95.4,89.7,-1.6% (inactive),-5.5% (inactive),1.7% (inactive),-1.84% (inactive),-0.32% (inactive),99% (inactive),98.9% (inactive),3.97% (inactive),2.67% (inactive)
